From PubChem BioAssay
A selection: hits, their analogues and other compounds. The true share with any hit is near 2.4%.
D2 antag: D2 dopamine receptor (human) antagonism. P14416. HEK293 TREx D2 cells, calcium flux, dopamine EC80. inhibition, % at 10 µM. 2% of 340,000 active; in the data active means inhibition above about 30%; inactive means below that, where a call was filed; further: 0% is about no effect
Target sequence (P14416 whole entry, looked up): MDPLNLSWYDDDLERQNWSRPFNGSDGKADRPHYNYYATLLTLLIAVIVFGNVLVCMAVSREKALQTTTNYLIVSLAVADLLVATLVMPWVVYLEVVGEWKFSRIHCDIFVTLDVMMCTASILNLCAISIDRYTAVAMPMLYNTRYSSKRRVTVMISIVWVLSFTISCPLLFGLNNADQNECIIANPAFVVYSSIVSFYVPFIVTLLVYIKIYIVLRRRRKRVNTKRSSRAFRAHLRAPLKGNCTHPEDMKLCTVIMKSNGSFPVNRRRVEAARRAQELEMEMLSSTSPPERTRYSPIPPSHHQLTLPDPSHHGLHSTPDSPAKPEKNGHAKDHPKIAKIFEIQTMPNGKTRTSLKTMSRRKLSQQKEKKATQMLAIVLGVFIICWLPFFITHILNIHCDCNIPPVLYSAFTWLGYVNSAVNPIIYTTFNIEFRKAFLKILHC
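Calcium mobilization kinetics were recorded at 1 s intervals in tetracycline-induced HEK293 T-REx D2 cells, first for 180 s after compound addition and then 180 s after EC80 dopamine.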
D2 ag-1: agonists of human D2 dopamine receptor (beta-arrestin) | P14416 | DiscoveRx PathHunter D2 beta-arrestin, luminescence, 90 min; 100% = 57 uM dopamine signal | activation, % (no concentration beside the values) | 0.084% of 360,000 active; in the data active means activation above about 40%
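Agonist mode: compounds alone added to overnight-plated D2 PathHunter cells for 90 min at 37 C, with 57 uM final dopamine (EC100) defining full response. Beta-arrestin recruitment detected by chemiluminescent reagent, read after 1 h at ambient temperature.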
D2 PAM-1: potentiates the human D2 dopamine receptor allosterically; potentiation, % (test concentration not listed); AID 624464; DiscoveRx D2 beta-arrestin cells, luminescence, 90 min; 100% = 57 uM dopamine signal; P14416; 0.23% of 360,000 active; in the data active means potentiation above about 50%
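PathHunter beta-arrestin assay in DiscoveRx D2 cells. Compounds were added with an EC20 of dopamine (50 nM final) for 90 min at 37 deg C. Luminescence was read 1 h after detection reagent, with 57 uM dopamine as the EC100 control.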
D2 PAM-2: D2 dopamine receptor (human) potentiation. P14416. HEK293 T-REx D2, calcium flux, EC20 dopamine potentiation. potentiation, % at 10 µM. 0.34% of 340,000 active;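 active means potentiation over 3 SD above the plate norm, cut at about 30% in these data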; further: 0% is about no effect
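Cells plated with tetracycline inducer and held overnight at 30 C; calcium dye loaded 30–90 min at room temperature; baseline taken, compound added and read 180 s; EC20 dopamine then added and read 180 s.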
D2 ag-2: agonists of human D2 dopamine receptor. P14416. HEK293 T-REx D2 cells, calcium flux agonist mode. activation, % at 2 µM. 0.53% of 340,000 active;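 active means activation over 3 SD above normal in the single-dose calcium agonist read, cut at about 30% in these data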; further: 0% is about no effect
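HEK293 Trex D2 cells, tetracycline-induced, o/n 30 C 5% CO2; no-wash Ca dye, RT 30–90 min; 10-cycle baseline, 23 nl cpd added, kinetic Ca read 180 s; agonist hits = positive Ca response.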
* hit, by the source's call; ? = inconclusive; . = no result given.

SMILES	D2 antag	D2 ag-1	D2 PAM-1	D2 PAM-2	D2 ag-2
CCOC(=O)N1CCN(Cc2nc3cc([N+](=O)[O-])ccc3n2C(C)C)CC1	.	.	.	5	0
CC1=C(C(=O)NCc2cccc(Br)c2)C2(CCCCC2)OC1=O	.	.	.	0	0
COc1ccc(NC(=O)NCCCN2CCc3ccccc3C2)cc1	43*	4	-9	-34	1
Cc1ccc(NC(=O)CSc2nc3ccccc3c3nc(CCc4c(C)n[nH]c4C)nn23)c(C)c1	.	.	.	-19	0
Cc1nc(-c2ccc(F)cc2)c(CC(=O)N2CCN(S(=O)(=O)c3cccc([N+](=O)[O-])c3)CC2)s1	34*	?	29	-5	0
CCCCN1/C(=C/c2ccc3ccccc3[n+]2CC)Sc2ccccc21	16	2	-5	-4	14
Cc1ccc(C(=O)NC(=S)NNC(=O)c2ccc([N+](=O)[O-])cc2)cc1	33*	-2	-2	0	2
CCN1CCN(CCNC(=O)c2ccc3c(c2)N(Cc2cccc(Cl)c2)C(=O)c2ccccc2S3=O)CC1 (stereo unspecified)	40*	-9	-38	-1	0
COC(=O)C1=C(Cn2cnc3ccccc32)NC(=O)NC1c1cc(C)ccc1C (stereo unspecified)	-9	52*	91*	-3	1
CN(CC(=O)N1CC=C(c2ccccc2)CC1)S(=O)(=O)c1ccc2c(c1)c(=O)n(C)c(=O)n2C	31*	4	-19	4	-1
COCCCNc1oc(/C=C/c2cc(OC)c(OC)c(OC)c2)nc1C#N	.	.	.	4	4
Clc1ccc(OCCCNCc2ccccc2)c2ccccc12	41*	-1	-15	-30	4
N/C(=N\OC(=O)c1ccccc1)c1ccncc1	-12	3	7	-25	3
COc1cc2c(c(O)c1OC)C(=O)C(OC)CCC2 (stereo unspecified)	32*	-2	6	-8	1
COc1ccccc1N1CCN(CC(=O)c2c[nH]c3ccccc23)CC1	63*	0	-17	-25	-1
CCc1ccc(-n2nc(CO)c(C(=O)NCc3ccccn3)n2)cc1	.	.	.	4	.
COc1ccccc1N1CCN(Cc2nc(N)nc(Nc3ccc(C)cc3)n2)CC1	89*	1	-42	-38	26
COC(=O)/C=C1\SC(=Nc2ccc(Cl)c(Cl)c2)NC1=O	-1	6	-3	.	1
COc1ccccc1/C=C/C(=O)OCC(=O)Nc1ccc2c(c1)OCCO2	-10	-4	-9	3	0
CCOc1ccccc1NC(=O)C1CCCN(c2ncnc3onc(-c4ccc(F)cc4)c23)C1 (stereo unspecified)	.	.	.	3	-2
O=C(O)c1cccc(N/N=C/c2sc(N3CCOCC3)nc2-c2ccccc2)c1	-12	13	112*	8	-1
CCN(C[C@H]1N[C@@](CC)(C(=O)OC)[C@H]2C(=O)N(Cc3ccccc3)C(=O)[C@@H]12)C(=O)c1ccc(C(C)(C)C)cc1	.	?	57*	.	.
CCN(CC)C(=O)N1CCN(C)CC1	32*	-2	-1	9	1
CCc1ccc2nc(N(CCCN(C)C)C(=O)c3ccc(S(=O)(=O)N4CCCc5ccccc54)cc3)sc2c1	3	-7	-11	11	2
COc1cccc(NC(=S)N(CCCN2CCCC(C)C2)Cc2cccs2)c1 (stereo unspecified)	59*	1	-15	-28	3
SMILES	D2 antag	D2 ag-1	D2 PAM-1	D2 PAM-2	D2 ag-2
Cc1c(C#N)c(N)c(C(=O)c2ccccc2)n1Cc1ccccc1	16	-4	-15	-5	0
Cc1ccc(Cl)c(OCCN2CCCC(C)C2)c1 (stereo unspecified)	53*	-2	-27	-19	3
Cc1cc(C(=O)O)ccc1N/C=C1\CCCC(C)C1=O (stereo unspecified)	0	-3	-25	-4	1
O=C(c1cccc(S(=O)(=O)N2CCCCC2)c1)N1CCOCC1	10	-3	-13	-1	0
Cc1c(C(=O)N2CCCCC2)c(S(=O)(=O)NCc2ccc(Cl)cc2)c(C)n1C	48*	-3	-1	8	1
CCc1ccccc1NC(=O)Cn1nc(CC)n2c(cc3sccc32)c1=O	.	.	.	-7	-1
CCc1nnc(SCC(=O)N(C)c2ccccc2)c2cc3sccc3n12	.	.	.	.	1
COC(=O)c1ccc(OCC(O)CN2C(=O)c3ccccc3C2=O)cc1 (stereo unspecified)	-4	1	-2	-17	38*
S=c1[nH]nc(-c2ccc(Br)o2)n1Cc1ccccc1	-13	1	-10	35*	-1
Cc1nc2ccccc2c(=O)n1CCCO	32*	-5	-12	-18	-1
O=C(NCC1CCCO1)C(=O)NCC(c1ccco1)N1CCN(c2ccc(F)cc2)CC1 (stereo unspecified)	9	-3	-12	5	2
COc1ccc(NC(=O)Cn2c(SCc3cccc(Cl)c3)nc3ccncc32)c(OC)c1OC	.	.	.	-19	.
Cc1cc(C(=O)NCc2ccc(S(N)(=O)=O)cc2)c(C)o1	30*	-2	-4	-4	0
Cc1cc(C)c(S(=O)(=O)N2CCN(c3ccc([N+](=O)[O-])c(NCc4ccco4)c3)CC2)c(C)c1	-2	0	-14	0	-1
COc1ccccc1CNS(=O)(=O)c1ccc(F)c(C(=O)Nc2cc(Cl)ccc2OC)c1	.	.	.	20	-1
O=C1C=C(O)CC(c2ccc(Cl)cc2)C1 (stereo unspecified)	-8	-1	-21	4	1
CCOC(=O)C1CCC(CN(Cc2ccc(Cl)cc2)S(=O)(=O)c2ccc(F)c(C(=O)Nc3cccc(F)c3)c2)CC1 (stereo unspecified)	.	.	.	3	0
COC(=O)c1ccc(CNC(=O)C(C)N=C2NS(=O)(=O)c3ccccc32)cc1 (stereo unspecified)	44*	-3	-38	-21	0
CCN1CCN(c2ncnc3scc(-c4ccc(C)c(C)c4)c23)CC1	8	13	-1	-1	9
Cc1ccc(/C=C/c2nc3sc(C(=O)O)c(C)c3c(=O)[nH]2)cc1[N+](=O)[O-]	33*	?	2	-9	0
C=CCc1ccccc1OCCNCCCOC	69*	-6	-32	-22	0
CCOc1ccccc1NC(=O)NCc1ccc2c(c1)OCO2	9	-9	-34	-12	-2
O=C(CSc1nccn1Cc1ccccc1)Nc1ccc2c(c1)OCO2	.	.	.	-5	0
CCOc1ccc(C(=O)Nc2ccc(C(=O)OCc3cc(=O)n4c(C)csc4n3)cc2)cc1	.	.	.	4	3
CCc1ccc(NC(=O)c2cnn3ccccc23)cc1	42*	-4	-11	-1	-1
CC(OC(=O)c1ccc([N+](=O)[O-])o1)C(=O)Nc1nc(-c2ccc(F)c(F)c2)cs1 (stereo unspecified)	3	7	66*	-6	0
OC(COc1ccccc1Cl)CN1CCN(CC(O)COc2ccccc2Cl)CC1 (stereo unspecified)	70*	0	-44	-16	3
